From publication PMC9911399, “Two distinct binding modes provide the RNA-binding protein RbFox with extraordinary sequence specificity” come the findings set out here.

Positions count from the first letter of the chain named. The full ranking holds about 16,000 sequences; the median of “ka relative to ugcaugu” is about 0.096, and the highest 2% start at about 0.35. For the sample, the highest values were picked, then their nearest neighbours and some sequences at random.

To fix the notation:
B1: GGUGGAC (DNA:RNA)
RNA: GGGAGACCGGAAUUCAGAUUGUCCGGUGGACUUAAAUCCCGUCGUAGCCACCA
DNA 1: CAATCTGAATTCCGGTCTCCC
DNA 2: TGGTGGCTACGACGGGATT
B2: CGCAACA (DNA:RNA)
RNA: B1 RNA with G25C, U27C, G28A, G29A, A30C, C31A
DNA 1: CAATCTGAATTCCGGTCTCCC
DNA 2: TGGTGGCTACGACGGGATT
B3: GCACAGC (DNA:RNA)
RNA: B1 RNA with G26C, U27A, G28C, G29A, A30G
DNA 1: CAATCTGAATTCCGGTCTCCC
DNA 2: TGGTGGCTACGACGGGATT
B4: GCGAUGU (DNA:RNA)
RNA: B1 RNA with G26C, U27G, G28A, G29U, A30G, C31U
DNA 1: CAATCTGAATTCCGGTCTCCC
DNA 2: TGGTGGCTACGACGGGATT
B5: CUCAAAA (DNA:RNA)
RNA: B1 RNA with G25C, G26U, U27C, G28A, G29A, C31A
DNA 1: CAATCTGAATTCCGGTCTCCC
DNA 2: TGGTGGCTACGACGGGATT
B6: GUGUGUG (DNA:RNA)
RNA: B1 RNA with G26U, U27G, G28U, A30U, C31G
DNA 1: CAATCTGAATTCCGGTCTCCC
DNA 2: TGGTGGCTACGACGGGATT
B7: GUCCGUG (DNA:RNA)
RNA: B1 RNA with G26U, U27C, G28C, A30U, C31G
DNA 1: CAATCTGAATTCCGGTCTCCC
DNA 2: TGGTGGCTACGACGGGATT
B8: GUACGUG (DNA:RNA)
RNA: B1 RNA with G26U, U27A, G28C, A30U, C31G
DNA 1: CAATCTGAATTCCGGTCTCCC
DNA 2: TGGTGGCTACGACGGGATT
B9: UUGUUGU (DNA:RNA)
RNA: GGGAGACCGGAAUUCAGAUUGUCCUUGUUGUUUAAAUCCCGUCGUAGCCACCA
DNA 1: CAATCTGAATTCCGGTCTCCC
DNA 2: TGGTGGCTACGACGGGATT
B10: UCGUCGU (DNA:RNA)
RNA: B9 RNA with U26C, U29C
DNA 1: CAATCTGAATTCCGGTCTCCC
DNA 2: TGGTGGCTACGACGGGATT
B11: UCGUUUU (DNA:RNA)
RNA: B9 RNA with U26C, G30U
DNA 1: CAATCTGAATTCCGGTCTCCC
DNA 2: TGGTGGCTACGACGGGATT
B12: GUGUACG (DNA:RNA)
RNA: B9 RNA with U25G, U29A, G30C, U31G
DNA 1: CAATCTGAATTCCGGTCTCCC
DNA 2: TGGTGGCTACGACGGGATT
B13: UUGUCGU (DNA:RNA)
RNA: B9 RNA with U29C
DNA 1: CAATCTGAATTCCGGTCTCCC
DNA 2: TGGTGGCTACGACGGGATT
B14: UCGUUUG (DNA:RNA)
RNA: B9 RNA with U26C, G30U, U31G
DNA 1: CAATCTGAATTCCGGTCTCCC
DNA 2: TGGTGGCTACGACGGGATT
B15: UUGUUUG (DNA:RNA)
RNA: B9 RNA with G30U, U31G
DNA 1: CAATCTGAATTCCGGTCTCCC
DNA 2: TGGTGGCTACGACGGGATT
B16: UUGUACG (DNA:RNA)
RNA: B9 RNA with U29A, G30C, U31G
DNA 1: CAATCTGAATTCCGGTCTCCC
DNA 2: TGGTGGCTACGACGGGATT
B17: GUGUCCC (DNA:RNA)
RNA: B9 RNA with U25G, U29C, G30C, U31C
DNA 1: CAATCTGAATTCCGGTCTCCC
DNA 2: TGGTGGCTACGACGGGATT
B18: UUAGCGG (DNA:RNA)
RNA: B9 RNA with G27A, U28G, U29C, U31G
DNA 1: CAATCTGAATTCCGGTCTCCC
DNA 2: TGGTGGCTACGACGGGATT
B19: AGAGGUC (DNA:RNA)
RNA: B1 RNA with G25A, U27A, A30U
DNA 1: CAATCTGAATTCCGGTCTCCC
DNA 2: TGGTGGCTACGACGGGATT
B20: CCAGAUU (DNA:RNA)
RNA: B1 RNA with G25C, G26C, U27A, G29A, A30U, C31U
DNA 1: CAATCTGAATTCCGGTCTCCC
DNA 2: TGGTGGCTACGACGGGATT

The target in the experiment is T1, RBFOX1 RRM RbFoxmut (Fox-RRM*) (Homo sapiens, UniProt Q9NWB1 109-208, R118D;E147R;N151S;E152T).
T1 sequence: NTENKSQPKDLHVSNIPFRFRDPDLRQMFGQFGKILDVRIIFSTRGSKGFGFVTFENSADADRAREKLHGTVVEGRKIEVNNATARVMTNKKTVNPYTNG
Description: EMSA; HiTS-Eq, 1 nM pool, 10 min; buffer printed only for the single-RNA assays: 10 mM Tris pH 7.5, 150 mM NaCl, 3.4 mM EDTA, 0.001% NP-40, 30 C. The conditions noted are these: tags: His6 N-terminal (pET28a); label: 5' 32P. An outline of the steps:
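Purified RbFox RRM (wild type or mutant) was equilibrated for 10 min in 50 µL with 1 nM of a 5′-radiolabelled pool of RNA with 7 randomized nucleotides, its flanks annealed to DNA oligonucleotides, across increasing protein concentrations. Free RNA was separated by 8% native PAGE, excised, reverse-transcribed, PCR-barcoded and sequenced on an Illumina HiSeq 2500. Relative association constants came from read-count changes of each variant against the control reaction, normalised to the cognate motif.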
Consider B1, for which the binding signal was 0.0584 KA relative to UGCAUGU.

For B2, the binding signal was 0.102 KA relative to UGCAUGU. For B3 the value was 0.0832 KA relative to UGCAUGU; for B4, 0.151 KA relative to UGCAUGU. Consider B5, for which the binding signal was 0.0819 KA relative to UGCAUGU. For B6, the binding signal is 0.532 KA relative to UGCAUGU. Turning to B7, the binding signal is 0.146 KA relative to UGCAUGU. Take B8: the binding signal is 0.188 KA relative to UGCAUGU. For B9 the value was 0.21 KA relative to UGCAUGU. The value for B10 was 0.109 KA relative to UGCAUGU; that for B11 was 0.0973 KA relative to UGCAUGU; that for B12 was 0.441 KA relative to UGCAUGU. For B13 the value was 0.132 KA relative to UGCAUGU; for B14, 0.396 KA relative to UGCAUGU; for B15, 0.709 KA relative to UGCAUGU. In the case of B16, the binding signal was 0.261 KA relative to UGCAUGU. On to B17, for which the binding signal is 0.101 KA relative to UGCAUGU.

As for B18, the binding signal was 0.0965 KA relative to UGCAUGU.

As to B19, the binding signal was 0.108 KA relative to UGCAUGU. Take B20: the binding signal was 0.0808 KA relative to UGCAUGU.
